Results on eight compounds are retold here after PubChem BioAssay (NCI).

What all share (test): NCI-60 one-dose screen, 48 h (100 = growth as untreated, 0 = no growth, -100 = all killed)
Holding throughout (conditions): 10 µM

Test [1] relates to SK-MEL-2 melanoma.
Test [2] has as its system EKVX NSCLC.
In test [3] the test system is SN12C renal.
In test [4] the test system is UO-31 renal.
In test [5] the test system is TK-10 renal.
Test [6] has as its system ACHN renal.
Test [7] has as its system CAKI-1 renal.
Test [8] relates to A498 renal.
For test [9], the system named is CCRF-CEM leukemia.
Test [10] deals with MOLT-4 leukemia.
In test [11] the test system is SR leukemia.
The subject of test [12] is RPMI-8226 leukemia.
The test system of test [13] is OVCAR-8 ovarian.
The subject of test [14] is OVCAR-5 ovarian.
For test [15], the system named is SK-OV-3 ovarian.
Test [16] has as its system IGROV1 ovarian.
For test [17], the system named is OVCAR-3 ovarian.
Test [18] deals with HS 578T breast.
Test [19] concerns NCI/ADR-RES ovarian.
In test [20] the test system is OVCAR-4 ovarian.

Structures are written as SMILES. This is part of a sample that, as a whole, favours compounds with a hit. Of some 83,000 tested, about 20% had one in any assay.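 Each cell line was grown in a 96-well plate and treated with one concentration of compound for 48 hours. Values below 10 were considered active.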 Values without a mark were called inactive. The source made the active and inactive calls.

On to `CCOC(=O)CN(c1sc(C)c(C)c1C(=O)OCC)S(=O)(=O)c1ccc(C)cc1`, for which the growth in test [1] was 127%; in [2], 101%; in test [3], 87%; in test [4] it was 80.7%; in [5], 121%; in test [6] it was 98.1%. The growth was 72.8% in test [7]; 106% in test [8]; 94.4% in [9]; 97% in [10]; 96.9% in test [11]; 98.2% in test [12]. The growth is 105% in [13]; 107% in test [14]; 87.1% in [15]; 111% in test [16]; 109% in test [17]; 95.9% in [18]. Further, the growth in test [19] was 88%.

On to `O=C(Nc1cc(Cl)cc2c1-c1ccc(Cl)cc1C2O)C(Cl)Cl` (configuration not stated), for which the growth in [1] was 110%; in test [2], 69%; in [3], 82.2%; in [4], 74%; in test [5] it was 118%; in test [6] it was 61.9%. Further, the growth was 67.5% in test [7]; 74.4% in test [8]; 69.1% in [9]; 78.8% in [10]; 82.3% in test [11]; 65% in test [12]. The growth in test [13] is 86.5%; in [14], 94.8%; in [20] it was 62.9%; in [15] it was 102%; in test [16], 73.2%; in [17], 97.3%. In test [19], the growth was 83.5%.

For the compound `O=C(CSc1nnc(-c2cccnc2SCc2ccccc2)o1)Nc1nc(Cl)cc(Cl)n1`, the growth in test [1] was 102%; in test [2], 103%; in test [3], 103%; in test [4], 67.7%; in test [5], 109%; in test [6], 103%. The growth was 95.8% in test [7]; 112% in [8]; 101% in test [9]; 95.7% in [10]; 101% in test [11]; 100% in [12]. Further, the growth in test [13] was 102%; in test [14], 106%; in test [20], 106%; in test [15], 110%; in test [16] it was 105%; in [17], 106%. Besides, the growth in [18] was 97.4%; in test [19], 101%.

As to `O=C(CCl)Oc1ccc(OC(=O)CCl)cc1`, the growth in test [1] is 96.1%; in [2], 90.4%; in test [3], 87.2%; in test [4], 64.1%; in [5], 113%; in test [6], 75.2%. For the same compound, the growth in test [7] is 93.7%; in test [8], 97.4%; in test [9], 13.3%; in [10], 84.2%; in test [11] it was 68.7%; in test [12] it was 25.7%. In addition, the growth was 88.8% in [13]; 111% in test [14]; 91.3% in test [20]; 93.1% in [16]; 77.6% in test [17]; 82.4% in test [18].

Regarding `O=C(COc1cccc(/C=C2\CSc3ccc(Cl)cc3C2=O)c1)c1ccc(Cl)cc1`, the growth in test [1] was 44.2%; in [2], 70.3%; in test [3], 79.7%; in test [4], -7.04% (active); in [5] it was 127%; in test [6], 81.7%. Moreover, the growth in [7] was 61.2%; in [8], 91.3%; in test [9], -26.1% (active); in [10], -12.1% (active); in [11] it was -3.18% (active); in test [12], -25.1% (active). Further, the growth in test [13] was 66.9%; in test [14] it was 86.7%; in test [20], 75%; in test [15], 86.2%; in test [17], 90.3%; in [19] it was 72.8%.

For the compound `CCN(CC)CCCC(Nc1c2ccc(Cl)cc2nc2ccc(OC)cc12)c1ccc(F)cc1` (configuration not stated), the growth was 116% in [1]; 40.2% in test [2]; 25.7% in [3]; -43.3% (active) in [4]; -59.6% (active) in test [5]; -58.9% (active) in test [6]. For the same compound, the growth in test [7] is 87.6%; in [8], 59.5%; in test [9] it was -18.5% (active); in test [10], 2.74% (active); in test [11], -13.9% (active); in test [12], -33.3% (active). For the same compound, the growth in test [13] is 15.2%; in test [14], 61.7%; in [20], 12.6%; in test [16], 41.5%; in [17] it was 108%; in test [18], 84%. Besides, the growth in test [19] is 28.9%.

Consider `CC(=O)C1CCC2C3CC=C4CC(SC(=N)N)CCC4(C)C3CCC12C` (configuration not stated), for which the growth is 32.3% in test [1]; 55.2% in [2]; 47.1% in test [3]; 63% in test [4]; 66.8% in test [5]; 54.4% in test [6]. Moreover, the growth in [7] is 62.7%; in test [8] it was 78.3%; in [9] it was 6.89% (active); in test [10] it was -5.72% (active); in [11], -36% (active); in test [12] it was -7.56% (active). For the same compound, the growth in test [13] was 30.8%; in test [14], 80.4%; in test [20], 50.1%; in test [15], 75%; in test [16] it was 35.7%; in test [17], 63.1%. Moreover, the figures for the growth in test [18] and in test [19] were 72.6% and 38.2%, respectively.

Consider `CN(C)c1ncnc2c1nnn2C1OC(CO)C(O)C1O` (configuration not stated), for which the growth was -17.2% (active) in [1]; 39.9% in [2]; 18.7% in test [3]; 8.73% (active) in [4]; -2.87% (active) in test [5]; 5.56% (active) in test [6]. The growth in [7] is 7.19% (active); in test [8], 22.3%; in test [9], 8.83% (active); in test [10], 8.29% (active); in [11] it was 31.3%; in test [12], -4.55% (active). Besides, the growth in test [13] was 8.85% (active); in [14], 26.8%; in [20], 23.4%; in [15], 4.66% (active); in [16], 3.79% (active); in [17] it was -18.8% (active). Besides, the growth in test [19] is 15.3%.
